# Data taken from the supplement of paper PMC10037445.
# ± gives the standard deviation of the averaged measurements. The full ranking holds about 2,900 compounds; the median of “NF-kB SEAP reporter activity, fold change vs agonist alone” is about 0.99, and the highest 2% start at about 2.6. The sample as a whole holds a higher share of the highest values than the screen did.
# What was measured:
# RAW-Dual [1] = assay: NF-kB SEAP reporter activity, fold change vs agonist alone; higher = enhanced NF-kB activity
# Procedure, shortened: (§1)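 Cytotoxic wells were those whose IncuCyte confluency was below 70% of agonist controls in both mask sets. The cells were RAW-Dual macrophages at 50,000 cells/well in DMEM on 384-well plates, dosed with 50 nL of library stock by pin tool, stimulated with a PRR agonist 1 h later, and kept at 37 °C, 5% CO2 for 20 hours. IRF and NF-κB reporter activity, as fold change over agonist-alone wells, came from supernatant read by QuantiLuc luminescence and QuantiBlue absorbance, respectively.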
# RAW-Dual [2] = assay: NF-kB SEAP reporter activity, fold change vs agonist alone; cytotoxicity flag (confluency mask): cytotoxic (confluency <70% of control); higher = enhanced NF-kB activity
# Procedure, shortened: as §1
# RAW-Dual [3] = assay: NF-kB SEAP reporter activity, fold change vs agonist alone; cytotoxicity flag (confluency mask): not cytotoxic; higher = enhanced NF-kB activity
# Procedure, shortened: as §1
# [4] = library stock concentration (final ~1000-fold dilution): 10 mM, cytotoxicity flag (confluency mask): cytotoxic (confluency <70% of control), agonist: MPLA (TLR4) […]
# [5] = agonist: ODN 1826 (TLR9) 0.5 ug/mL
# [6] = agonist: Pam2CSK4 (TLR2/6) 0.1 ug/mL
# [7] = agonist: Pam3CSK4 (TLR2/1) 0.1 ug/mL
# [8] = library stock concentration (final ~1000-fold dilution): 10 mM, cytotoxicity flag (confluency mask): not cytotoxic, agonist: Imiquimod (TLR7) […]
# [9] = library stock concentration (final ~1000-fold dilution): 10 mM, cytotoxicity flag (confluency mask): not cytotoxic, agonist: MPLA (TLR4) […]
compound,measurement,setting,value
C=CC(=O)Nc1cc(Nc2nccc(-c3cn(C)c4ccccc34)n2)c(OC)cc1N(C)CCN(C)C.CS(=O)(=O)O,NF-kB SEAP reporter activity,RAW-Dual [1]; [4],1.91
C=CC(=O)Nc1cc(Nc2nccc(-c3cn(C)c4ccccc34)n2)c(OC)cc1N(C)CCN(C)C.CS(=O)(=O)O (library stock concentration (final ~1000-fold dilution): 10 mM),NF-kB SEAP reporter activity,RAW-Dual [2]; agonist: LPS (TLR4) 0.1 ug/mL,2.39
same,NF-kB SEAP reporter activity,RAW-Dual [2]; [5],0.214
same,NF-kB SEAP reporter activity,RAW-Dual [2]; [6],1.28
same,NF-kB SEAP reporter activity,RAW-Dual [2]; [7],0.898
O=[N+]([O-])c1ccc(Nc2ccccc2-c2ccccc2)c2nonc12,NF-kB SEAP reporter activity,RAW-Dual [1]; [8],0.973
same,NF-kB SEAP reporter activity,RAW-Dual [1]; [9],1.33
O=[N+]([O-])c1ccc(Nc2ccccc2-c2ccccc2)c2nonc12 (library stock concentration (final ~1000-fold dilution): 10 mM),NF-kB SEAP reporter activity,RAW-Dual [3]; agonist: LPS (TLR4) 0.1 ug/mL,2.02
same,NF-kB SEAP reporter activity,RAW-Dual [3]; [5],1.02
same,NF-kB SEAP reporter activity,RAW-Dual [3]; [6],0.555
same,NF-kB SEAP reporter activity,RAW-Dual [3]; [7],0.754
CC(C)(C)C(=O)N1N=CCC1c1ccccc1 (stereo not drawn) (library stock concentration (final ~1000-fold dilution): 10 mM),NF-kB SEAP reporter activity,RAW-Dual [3]; agonist: LPS (TLR4) 0.1 ug/mL,1.02 ± 0.095
same,NF-kB SEAP reporter activity,RAW-Dual [3]; [5],0.9171 ± 0.0045
same,NF-kB SEAP reporter activity,RAW-Dual [3]; [6],0.983 ± 0.09
same,NF-kB SEAP reporter activity,RAW-Dual [3]; [7],1.3 ± 0.015
CC(C)(C)C(=O)N1N=CCC1c1ccccc1 (stereo not drawn),NF-kB SEAP reporter activity,RAW-Dual [1]; [8],0.871 ± 0.094
same,NF-kB SEAP reporter activity,RAW-Dual [1]; [9],1.025 ± 0.0035
O=C(C=Cn1cnc(-c2cc(C(F)(F)F)cc(C(F)(F)F)c2)n1)NNc1cnccn1 (library stock concentration (final ~1000-fold dilution): 10 mM),NF-kB SEAP reporter activity,RAW-Dual [3]; agonist: LPS (TLR4) 0.1 ug/mL,0.255
same,NF-kB SEAP reporter activity,RAW-Dual [3]; [5],0.841
same,NF-kB SEAP reporter activity,RAW-Dual [3]; [6],0.42
same,NF-kB SEAP reporter activity,RAW-Dual [3]; [7],0.428
O=C(C=Cn1cnc(-c2cc(C(F)(F)F)cc(C(F)(F)F)c2)n1)NNc1cnccn1,NF-kB SEAP reporter activity,RAW-Dual [1]; [8],1.41
same,NF-kB SEAP reporter activity,RAW-Dual [1]; [9],0.523
Cc1ccc(NC(=O)c2ccc(CN3CCC(N(C)C)C3)c(C(F)(F)F)c2)cc1Nc1nccc(-c2cncnc2)n1 (stereo not drawn) (library stock concentration (final ~1000-fold dilution): 10 mM),NF-kB SEAP reporter activity,RAW-Dual [2]; agonist: LPS (TLR4) 0.1 ug/mL,0.247
same,NF-kB SEAP reporter activity,RAW-Dual [2]; [5],0.833
same,NF-kB SEAP reporter activity,RAW-Dual [2]; [6],1.4
same,NF-kB SEAP reporter activity,RAW-Dual [2]; [7],1.16
Cc1ccc(NC(=O)c2ccc(CN3CCC(N(C)C)C3)c(C(F)(F)F)c2)cc1Nc1nccc(-c2cncnc2)n1 (stereo not drawn),NF-kB SEAP reporter activity,"RAW-Dual [1]; library stock concentration (final ~1000-fold dilution): 10 mM, cytotoxicity flag (confluency mask): cytotoxic (confluency <70% of control), agonist: Imiquimod (TLR7) […]",2.42
same,NF-kB SEAP reporter activity,RAW-Dual [1]; [4],1.36
Cc1nc(NC(=O)N2CCCC2C(N)=O)sc1-c1ccnc(C(C)(C)C(F)(F)F)c1 (stereo not drawn),NF-kB SEAP reporter activity,RAW-Dual [1]; [8],1.35
same,NF-kB SEAP reporter activity,RAW-Dual [1]; [9],1.13
Cc1nc(NC(=O)N2CCCC2C(N)=O)sc1-c1ccnc(C(C)(C)C(F)(F)F)c1 (stereo not drawn) (library stock concentration (final ~1000-fold dilution): 10 mM),NF-kB SEAP reporter activity,RAW-Dual [3]; agonist: LPS (TLR4) 0.1 ug/mL,1.65
same,NF-kB SEAP reporter activity,RAW-Dual [3]; [5],1.78
same,NF-kB SEAP reporter activity,RAW-Dual [3]; [6],1.43
same,NF-kB SEAP reporter activity,RAW-Dual [3]; [7],1.09
C=CC(=O)N1CCN(CCCn2c(=O)c(-c3c(Cl)c(OC)cc(OC)c3Cl)cc3cnc(NC)nc32)CC1,NF-kB SEAP reporter activity,RAW-Dual [1]; [8],0.952
same,NF-kB SEAP reporter activity,RAW-Dual [1]; [9],1.23
C=CC(=O)Nc1cccc(C)c1Nc1ncc2cc(-c3c(Cl)c(OC)cc(OC)c3Cl)ccc2n1 (library stock concentration (final ~1000-fold dilution): 2 mM),NF-kB SEAP reporter activity,RAW-Dual [3]; agonist: LPS (TLR4) 0.1 ug/mL,1.04
same,NF-kB SEAP reporter activity,RAW-Dual [3]; [5],1.08
same,NF-kB SEAP reporter activity,RAW-Dual [3]; [6],0.531
same,NF-kB SEAP reporter activity,RAW-Dual [3]; [7],0.89
C=CC(=O)NC1CCOCC1Nc1ncc2cc(-c3c(Cl)c(OC)cc(OC)c3Cl)ccc2n1 (stereo not drawn),NF-kB SEAP reporter activity,RAW-Dual [1]; [8],0.68
same,NF-kB SEAP reporter activity,RAW-Dual [1]; [9],0.869
C=CC(=O)Nc1cccc(C)c1Nc1ncc2cc(-c3c(Cl)c(OC)cc(OC)c3Cl)ccc2n1,NF-kB SEAP reporter activity,"RAW-Dual [1]; library stock concentration (final ~1000-fold dilution): 2 mM, cytotoxicity flag (confluency mask): not cytotoxic, agonist: Imiquimod (TLR7) […]",1.08
same,NF-kB SEAP reporter activity,"RAW-Dual [1]; library stock concentration (final ~1000-fold dilution): 2 mM, cytotoxicity flag (confluency mask): not cytotoxic, agonist: MPLA (TLR4) […]",1.2
C=CC(=O)N1CCN(CCCn2c(=O)c(-c3c(Cl)c(OC)cc(OC)c3Cl)cc3cnc(NC)nc32)CC1 (library stock concentration (final ~1000-fold dilution): 10 mM),NF-kB SEAP reporter activity,RAW-Dual [3]; agonist: LPS (TLR4) 0.1 ug/mL,3.2
same,NF-kB SEAP reporter activity,RAW-Dual [3]; [5],1.05
same,NF-kB SEAP reporter activity,RAW-Dual [3]; [6],0.933
same,NF-kB SEAP reporter activity,RAW-Dual [3]; [7],1.15
C=CC(=O)NC1CCOCC1Nc1ncc2cc(-c3c(Cl)c(OC)cc(OC)c3Cl)ccc2n1 (stereo not drawn) (library stock concentration (final ~1000-fold dilution): 10 mM),NF-kB SEAP reporter activity,RAW-Dual [3]; agonist: LPS (TLR4) 0.1 ug/mL,0.691
same,NF-kB SEAP reporter activity,RAW-Dual [3]; [5],0.827
same,NF-kB SEAP reporter activity,RAW-Dual [3]; [6],0.34
same,NF-kB SEAP reporter activity,RAW-Dual [3]; [7],0.478
